Each structure is given as a SMILES string. About 83,000 compounds went through this panel and 20% of them were active in at least one assay; those are over-represented in the sample as a whole.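 Activity criterion: percent growth below 10, measured after cells in 96-well plates were exposed to a single compound concentration for 48 hours.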 Unmarked numbers belong to inactive results. The source made the active and inactive calls.

The test system of this experiment is HL-60(TB) leukemia. The experiment is described as follows: NCI-60 one-dose screen, 48 h (100 = growth as untreated, 0 = no growth, -100 = all killed). The settings on record: 10 µM unless noted. The procedure:
Growth inhibition of the HL-60(TB) human tumor cell line is measured as a screen for anti-cancer activity. Cells are grown in 96 well plates and exposed to the test compound for 48 hours. Compounds are tested at a single concentration, which is 10^-5 M for most compounds. The reported endpoint is percent growth (GI% or GIPRCNT), where numbers from 0 - 100% represent growth inhibition, and numbers from -100% - 0 represent cell death. For example, a value of 40 represents 60% growth inhibition. A value of 0 means no net growth occurred over the course of the experiment. A value of -40 indicates 40% of cells at the beginning of the experiment died by the end of the experiment. A value of -100 means all cells are dead at the end of the experiment.
NCI-60 Human Tumor Cell Lines Screen was performed using the standard one-dose NCI protocol, which is described in more detail at https://dtp.cancer.gov/discovery_development/nci-60/default.htm.
Compounds with GIPRCNT values below 10 were considered active. Activity score was based on GIPRCNT using the following formula: […]
Score is 0 for GIPRCNT values of 100 or above, 50 for GIPRCNT values of 0, and 100 for GIPRCNT values of -100.
For the compound `O=C(Cn1c(-c2ccccc2)nc2ccccc21)N=Nc1c(O)[nH]c2ccc(Br)cc12`, the growth is 42.4%.

With `O=C(c1ccc(Cl)cc1)C1[C@H](c2ccccc2Cl)[C@@H](c2ccccc2)NC12C(=O)Nc1ccc(Br)cc12` (stereo not given in full), the growth was -43.7% (active).

In the case of `CC(=O)c1cc(C(=O)N2c3ccccc3Sc3ccccc32)n2ccc(C)cc12`, the growth was 33.3%.

For `O=C(c1ccccc1)c1ccc2nc(-c3ccccc3Br)[nH]c2c1`, the growth is -52.4% (active).

Consider `COP(=O)(CC(F)(F)C(F)(F)F)OC`, for which the growth was 8.78% (active).

As to `COc1ccc(SC2c3cc(OC)ccc3Oc3nc(N)c(C#N)c(N)c32)cc1` (stereo not given), the growth is 64.7%.

With `Cc1nn(-c2ccccc2)c2ncn(CC(=O)N/N=C/c3ccccc3O)c(=O)c12`, the growth was 6.2% (active).

Take `Cn1cc(-c2cc3nc(-c4cn(C)c5ncccc45)cc(N)n3n2)c2ccccc21`: the growth was -44.8% (active).

Consider `COc1sc(/C=N/NC(=O)c2[nH]c3ccc(Br)cc3c2-c2ccccc2)cc1Br`, for which the growth is -37.7% (active).

On to `Cc1ccc2nc3c(nc2c1)c1cc(I)ccc1n3CCN(C)C`, for which the growth was 13.7%.

As to `O=C(Nc1nc2ccc([N+](=O)[O-])cc2s1)Nc1ccc(Cl)cc1Cl`, the growth is 50.1%.

Regarding `COc1cccc(-c2ccc(/C=N/NC(=O)c3[nH]c4ccc(Br)cc4c3-c3ccccc3)o2)c1`, the growth is -38.4% (active).

`Cc1ccc(C(=O)CSc2nc3ccc(C)cc3c(=O)n2-c2ccc(F)cc2)cc1`: the growth is 123%.

As to `COC(=O)/C=C/c1cccc2c1C(=O)NC(C)(c1cc3cc4ccccc4cc3oc1=O)N2` (stereo not given), the growth was 54.7%.

For `S=C(NCCc1ccccc1)Nc1ccc(OCc2nc3ccc(Cl)cc3[nH]2)cc1`, the growth is 11.6%.

For the compound `CS(=O)(=O)c1ccc(-n2nc(C(=O)NCc3ccccc3)cc2-c2ccc(Cl)cc2)cc1`, the growth was 83%.

With `COc1ccc(-c2ccc(/C=N/NC(=O)c3[nH]c4ccc(Br)cc4c3-c3ccccc3)s2)cc1`, the growth was 95.6%.

For the compound `CCCCCCCCc1ccc(C(=O)Nc2ccc(C)cc2C(=O)O)cc1C`, the growth is 102%.

On to `O=C(/C=C/Nc1ccc(Cl)cc1)c1ccc2c(c1)Nc1ccccc1S2`, for which the growth is 92.7%.

On to `CCN(CC)c1ccc(/C=N/Nc2nc(-c3ccc(C)cc3)cs2)c(O)c1`, for which the growth was 70%.

For `O=C(Nc1nc2ccccc2s1)c1ccc(Br)cc1`, the growth was 99.1%.

Regarding `Cn1cc(-c2cc(N)n3nc(-c4cn(C)c5ccc(Cl)cc45)cc3n2)c2ccccc21`, the growth is 92.5%.

Turning to `CC(C)(C)OC(=O)N1C/C(=C\c2ccc(F)cc2)C(=O)/C(=C/c2ccc(F)cc2)C1`, the growth was -6.78% (active).

Consider `Cc1ccc(-c2ccc(SCC(=O)Nc3ccc(Cl)c(C(F)(F)F)c3)nn2)cc1`, for which the growth was -22.3% (active).

`CC(=O)C[n+]1cccc2c3ccccc3ccc21`: the growth is 85%.

`COc1ccc(/C=N/NC(=O)Cn2nc(Cc3ccc(OC)cc3)c3onc(C)c3c2=O)cc1`: the growth was 27.6%.

With `Cc1nn(-c2ccccc2)c2ncn(CC(=O)N/N=C/c3c[nH]c4ccccc34)c(=O)c12`, the growth is 83.8%.

Take `COc1c(F)ccc(C(=O)Nc2ccc3nc(NC(=O)C4CCCN(S(=O)(=O)c5ccc(C(C)(C)C)cc5)C4)sc3c2)c1F` (stereo not given): the growth was 66.9%.

For `CC(C)(C)c1cc(-c2cc(-c3ccccc3)[nH]c(=O)c2C#N)cc(C(C)(C)C)c1`, the growth was 82.3%.

For `CSc1nc(-c2cccc(C)c2)c2cc(-c3ccccc3)n(C)c2n1`, the growth was -15.8% (active).

For `CC1=C(C(=O)OCc2ccccc2)C(c2c(O)cc(O)cc2O)n2c(nc3ccccc32)N1` (stereo not given), the growth was 27.2%.

For the compound `Cn1cc(-c2cc(N)n3nc(-c4c[nH]c5ccc(Cl)cc45)cc3n2)c2cccnc21`, the growth is -59.8% (active).

Consider `O=C(NO)c1ccc(Cn2ccc3c(NCc4ccccc4)ncnc32)cc1`, for which the growth is -16% (active).

Consider `COc1cc(C2CC(c3ccc(S(=O)(=O)NCCNc4nc(N(C)C)nc(N5CCOCC5)n4)cc3)=Nc3c(N)nc(N)nc3N2)cc(OC)c1OC` (stereo not given), for which the growth is 93.6%.

In the case of `CN1CCN(C(=O)Oc2cc3c(c4ccccc24)[C@H](CCl)CN3C(=O)c2cc3cc(OCCCN4CCC4)ccc3[nH]2)[C@H]2CSSC[C@H]21`, the growth was -22.8% (active).

For `O=C(Nc1ccc(Cl)c(C(F)(F)F)c1)c1cncc(C#Cc2cnc3ccc(N4CCOCC4)nn23)c1`, the growth is -21.7% (active).

Consider `CCCCCCCCCCCCCCCCCCCC(=O)NCCc1c[nH]c2ccc(O)cc12`, for which the growth is 52.8%.

For `CCOC(=O)CNC(=O)CN(Cc1ccccc1)C(=O)[C@@]1(C)CCC[C@]2(C)[C@H]3CC4C(C(C)C)=C[C@]3(CC[C@H]21)[C@@H]1C(=O)CCC(=O)[C@H]41`, the growth was 2.73% (active).

On to `O=C(CSc1nc2ccccc2c(=O)[nH]1)NCCN1CCCCC1`, for which the growth is 94.4%.

For `CC1(C)CC[C@]2(C(=O)Nc3ccccc3)CC[C@]3(C)C(=CCC4[C@@]5(C)C[C@@H](O)[C@H](O)[C@@](C)(CO)C5CC[C@]43C)C2C1` (stereo not given in full), the growth is 13.1%.

Values taken from PubChem BioAssay (NCI).
